Source: PubChem BioAssay AID1159580 (chemical genetic matrix, 2015)
About 2,000 (36%) of roughly 5,500 compounds were called active. Roughly 18% stayed inconclusive and do not appear here. Rule as the data show it: active = normalized growth mostly below about 0.91 (no sharp cut-off); inconclusive = no clear call, values can overlap the other calls; inactive = mostly above about 0.92. The list shows a part of the results.

Assay: chemical genetic growth profiling, strain panel (AID 1159580);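 also: tested at 20 µM; growth read once vehicle control cultures reached saturation at 30 °C; 1 = growth at the plate median or of vehicle wells; lower values mean less growth of the strain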
Conditions: S. cerevisiae deletion strains, growth OD

Measured: normalized growth

NCCC1CCCC(CCN)N1 (centres undefined)
inactive: locus YAL013W, strain DEP1, stronger effect = lower value 1.01 | locus YAL040C, strain CLN3, stronger effect = lower value 1.01 | locus YCL061C, strain MRC1 (second series), stronger effect = lower value 1.01 | locus YDR363W, strain ESC2, stronger effect = lower value 1.01 | locus YER002W, strain NOP16, stronger effect = lower value 0.995 | locus YGR078C, strain PAC10, stronger effect = lower value 1.02 | locus YGR229C, strain SMI1, stronger effect = lower value 1.01 | locus YJR075W, strain HOC1, stronger effect = lower value 1.01 | locus YNL153C, strain GIM3, stronger effect = lower value 1.01 | locus YNL175C, strain NOP13, stronger effect = lower value 1 | locus YNL197C, strain WHI3, stronger effect = lower value 1 | locus YNL224C, strain SQS1, stronger effect = lower value 1 | locus YOR083W, strain WHI5 (second series), stronger effect = lower value 1.01 | locus YPL055C, strain LGE1, stronger effect = lower value 1.02 | locus YPL241C, strain CIN2, stronger effect = lower value 1.01

COc1ccnc(CS(=O)c2nc3ccc(OC(F)F)cc3[nH]2)c1OC (centres undefined)
inactive: locus YAL021C, strain ccr4, stronger effect = lower value 0.993 | locus YAL026C, strain drs2, stronger effect = lower value 1.04 | locus YAL030W, strain snc1, stronger effect = lower value 1.02 | locus YBL061C, strain skt5, stronger effect = lower value 1.04 | locus YBR009C, strain hhf1, stronger effect = lower value 0.991 | locus YBR023C, strain chs3, stronger effect = lower value 1.04 | locus YBR171W, strain sec66, stronger effect = lower value 1.03 | locus YBR231C, strain swc5, stronger effect = lower value 1.01 | locus YBR279W, strain paf1, stronger effect = lower value 1.04 | locus YCL011C, strain gbp2, stronger effect = lower value 1.02 | locus YCL016C, strain dcc1, stronger effect = lower value 1.03 | locus YCL069W, strain vba3, stronger effect = lower value 1.02 | locus YCR088W, strain abp1, stronger effect = lower value 1.03 | locus YDL005C, strain med2, stronger effect = lower value 1.02 | locus YDL040C, strain nat1, stronger effect = lower value 1.03 | locus YDR001C, strain nth1, stronger effect = lower value 1.02 | locus YDR069C, strain doa4, stronger effect = lower value 1.02 | locus YDR137W, strain rgp1, stronger effect = lower value 1.05 | locus YDR159W, strain sac3, stronger effect = lower value 0.94 | locus YDR195W, strain ref2 1.01 | locus YDR297W, strain sur2, stronger effect = lower value 1.02 | locus YDR334W, strain swr1, stronger effect = lower value 1.03 | locus YDR335W, strain msn5, stronger effect = lower value 1.05 | locus YDR392W, strain spt3, stronger effect = lower value 0.925 | locus YEL003W, strain gim4, stronger effect = lower value 1.02 | locus YEL037C, strain rad23, stronger effect = lower value 1.03 | locus YEL061C, strain CIN8 (second series), stronger effect = lower value 1.02 | locus YER015W, strain faa2, stronger effect = lower value 1.03 | locus YER016W, strain bim1, stronger effect = lower value 1.04 | locus YER111C, strain swi4, stronger effect = lower value 1.05 | locus YER155C, strain BEM2 (second series), stronger effect = lower value 0.917 | locus YFR010W, strain ubp6, stronger effect = lower value 1.01 | locus YGL167C, strain pmr1, stronger effect = lower value 1.02 | locus YGL173C, strain kem1, stronger effect = lower value 0.989 | locus YGL227W, strain vid30, stronger effect = lower value 1.03 | locus YGL240W, strain doc1, stronger effect = lower value 0.977 | locus YGL253W, strain hxk2, stronger effect = lower value 1.05 | locus YHR013C, strain ard1, stronger effect = lower value 1.05 | locus YHR027C, strain rpn1, stronger effect = lower value 0.989 | locus YHR030C, strain SLT2, stronger effect = lower value 0.864 | locus YHR079C, strain IRE1, stronger effect = lower value 0.946 | locus YHR142W, strain chs7, stronger effect = lower value 1.05 | locus YJL092W, strain hpr5, stronger effect = lower value 1.01 | locus YJL095W, strain BCK1 (second series), stronger effect = lower value 1.02 | locus YJL095W, strain BCK1, stronger effect = lower value 0.89 | locus YJL115W, strain asf1, stronger effect = lower value 1.02 | locus YJL129C, strain trk1, stronger effect = lower value 1.03 | locus YJL154C, strain vps35, stronger effect = lower value 1.02 | locus YJL164C, strain tpk1, stronger effect = lower value 1 | locus YJL166W, strain qcr8, stronger effect = lower value 0.989 | locus YJL187C, strain SWE1, stronger effect = lower value 1.01 | locus YJR066W, strain TOR1, stronger effect = lower value 0.922 | locus YKL160W, strain elf1, stronger effect = lower value 1.03 | locus YKR026C, strain gcn3, stronger effect = lower value 1.04 | locus YKR091W, strain srl3, stronger effect = lower value 1.03 | locus YLL001W, strain dnm1, stronger effect = lower value 0.98 | locus YLL026W, stronger effect = lower value 1.02 | locus YLL041C, strain sdh2, stronger effect = lower value 1.01 | locus YLR027C, strain aat2, stronger effect = lower value 1.01 | locus YLR113W, strain HOG1, stronger effect = lower value 0.926 | locus YLR221C, strain rsa3, stronger effect = lower value 0.982 | locus YLR258W, strain gsy2, stronger effect = lower value 1.04 | locus YLR262C, strain YPT6 (second series), stronger effect = lower value 1.01 | locus YLR320W, strain mms22, stronger effect = lower value 0.936 | locus YLR342W, strain FKS1, stronger effect = lower value 1.02 | locus YLR357W, strain rsc2, stronger effect = lower value 1 | locus YLR370C, strain arc18, stronger effect = lower value 1.03 | locus YLR384C, strain iki3, stronger effect = lower value 1.01 | locus YML120C, strain ndi1, stronger effect = lower value 1 | locus YMR058W, strain fet3, stronger effect = lower value 1.04 | locus YMR125W, strain sto1, stronger effect = lower value 1.02 | locus YMR129W, stronger effect = lower value 1.03 | locus YMR205C, strain PFK2, stronger effect = lower value 1.01 | locus YMR231W, strain pep5, stronger effect = lower value 1.03 | locus YNL071W, strain lat1, stronger effect = lower value 1.02 | locus YNL183C, strain NPR1, stronger effect = lower value 0.868 | locus YNL209W, strain ssb2, stronger effect = lower value 1.02 | locus YNL248C, strain rpa49, stronger effect = lower value 1.06 | locus YNL322C, strain KRE1 (second series), stronger effect = lower value 1.05 | locus YNR049C, strain mso1, stronger effect = lower value 1.03 | locus YOR001W, strain rrp6, stronger effect = lower value 1 | locus YOR070C, strain gyp1, stronger effect = lower value 1.02 | locus YOR080W, strain dia2, stronger effect = lower value 1.04 | locus YOR083W, strain WHI5, stronger effect = lower value 0.995 | locus YOR106W, strain vam3, stronger effect = lower value 1.02 | locus YOR231W, strain MKK1, stronger effect = lower value 0.953 | locus YOR265W, strain rbl2, stronger effect = lower value 1 | locus YOR270C, strain vph1, stronger effect = lower value 1.2 | locus YOR290C, strain snf2, stronger effect = lower value 1.06 | locus YPL051W, strain arl3, stronger effect = lower value 1 | locus YPL078C, strain atp4, stronger effect = lower value 1.04 | locus YPL106C, strain sse1, stronger effect = lower value 1.03 | locus YPL240C, strain hsp82, stronger effect = lower value 1.03 | locus YPL256C, strain CLN2, stronger effect = lower value 0.969
